Source: PubChem BioAssay (National Center for Advancing Translational Sciences (NCATS))
This is a sample that favours compounds with a hit; in the whole collection about 3.2% have one here.
TsaE inh: YjeE (TsaE) inhibition, E. coli | P0AF67 | purified YjeE enzyme, qHTS inhibition assay | Potency, µM | 0.05% of 71,000 active | AID 605
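Purified YjeE (10 uM) with BODIPY Texas Red-labeled ADP probe (2 uM); compounds pin-transferred, 15 min at room temperature. Binding inhibition read as decreased fluorescence polarization; ADP titration as control.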
DNA Pol III inh: inhibitors of bacterial DNA polymerase III holoenzyme | reconstituted DNA polymerase III holoenzyme replication, biochemical | Potency, µM (series often up to 57.1 µM) | 0.25% of 71,000 active | AID 603
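Reconstituted *E. coli* holoenzyme (0.35 nM Pol III, 1 nM beta, 154 nM SSB, 2 nM primase) was preincubated with compound for 15 min at RT. Synthesis on 1.4 nM ssM13Gori ran 35 min, then was stopped with PicoGreen/EDTA and read as dsDNA fluorescence.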
Tau filament bind: binds recombinant human tau filaments. recombinant tau filaments, thioflavin S fluorescence, 15 h; filaments grown with octadecylsulfate alongside compound. Potency, µM (series often up to 57.1 µM). 2% of 71,000 active;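 note: actives lower thioflavin S fluorescence by blocking filaments or displacing dye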
Target sequence (P10636 whole entry, looked up): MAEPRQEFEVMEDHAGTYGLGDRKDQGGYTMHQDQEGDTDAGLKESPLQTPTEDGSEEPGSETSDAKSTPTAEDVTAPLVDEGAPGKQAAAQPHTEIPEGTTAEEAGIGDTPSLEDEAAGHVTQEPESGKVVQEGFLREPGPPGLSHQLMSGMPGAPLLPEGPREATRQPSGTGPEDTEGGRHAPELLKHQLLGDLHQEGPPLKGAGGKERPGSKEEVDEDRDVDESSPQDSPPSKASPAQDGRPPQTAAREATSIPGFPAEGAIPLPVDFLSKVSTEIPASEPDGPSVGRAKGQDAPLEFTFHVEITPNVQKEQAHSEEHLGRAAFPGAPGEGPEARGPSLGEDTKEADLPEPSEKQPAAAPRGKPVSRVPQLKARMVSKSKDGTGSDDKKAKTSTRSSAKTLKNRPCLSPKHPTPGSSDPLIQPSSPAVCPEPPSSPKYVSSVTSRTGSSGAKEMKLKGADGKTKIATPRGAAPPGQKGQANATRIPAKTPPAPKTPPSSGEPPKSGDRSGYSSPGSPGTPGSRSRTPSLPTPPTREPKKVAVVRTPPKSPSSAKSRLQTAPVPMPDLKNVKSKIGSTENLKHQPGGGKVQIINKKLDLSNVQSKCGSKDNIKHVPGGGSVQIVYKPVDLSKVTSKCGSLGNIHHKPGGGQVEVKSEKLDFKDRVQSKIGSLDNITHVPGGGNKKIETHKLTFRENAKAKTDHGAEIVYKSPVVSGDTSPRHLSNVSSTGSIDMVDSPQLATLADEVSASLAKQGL
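His-tagged recombinant human tau (exons 2, 3 and 10 included), 1 uM, was induced to fibrillize by 30 uM sodium octadecylsulfate with compound present. After 15 h at 37 C, thioflavine S fluorescence (ex 450, em 510 nm) was read.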
ERK AVP block: vasopressin-driven ERK pathway inhibition; HEK293-V1b, vasopressin-stimulated pERK AlphaScreen; AID 995; 0.99% of 72,000 active; Potency, µM (titrated, usually from 57.5 µM), most hits filed as inhibitors; note: nearly all actives have a fitted effect of over 55% in size
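Phosphorylated ERK1/2 detected via AlphaScreen bead proximity in lysates of V1b-expressing HEK293 cells given 25 nM vasopressin for 5 min after 30 min compound exposure (37 °C). AC50 from Hill equation; basal DMSO 0%, vasopressin 100%.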
p53ts 39C tox: kills p53ts cells at the nonpermissive temperature. H1299-p53A138V viability at 39C, ATP luminescence, 24 h. Potency, µM (series often up to 46.1 µM), hits mostly cytotoxic. 1.5% of 130,000 active. AID 902; note: nearly all actives have a fitted effect of over 55% in size
p53ts 32C tox: kills p53ts cells at the permissive temperature | 0.93% of 130,000 active | H1299-p53A138V at 32C, ATP luminescence viability, 24 h | Potency, µM (top dose mostly 46.1 µM), hits mostly cytotoxic; note: nearly all actives have a fitted effect of over 55% in size
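ATP-content luminescence (ATPlite) read-out after 24 h compound exposure at 32C in H1299-p53A138V cells (600/well). Tested up to 46 uM. Normalized to DMSO (0%) and 100 uM tamoxifen (100% killing); Hill-fit AC50.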
A number is an active result; [ ] = remark or other dose. Calls come from the whole dose curve; as a rule, active = well fitted curve in the direction sought with a large enough effect; inconclusive = small, poorly fitted or top-dose-only effect, or another doubt; inactive = no such curve, though single readings can be large; an effect the other way counts as inactive or inconclusive.

`COc1cc(NC(=O)c2ccc(-c3nc(COc4ccccc4)c(C)o3)cc2)cc(OC)c1` gave p53ts 39C tox inactive and p53ts 32C tox inactive.
Screening O=S(=O)(Nc1cccc(-c2ccc(N3CCCCC3)nn2)c1)c1cccs1 returned p53ts 39C tox 6.3µM and p53ts 32C tox 10µM.
Cn1cccc1Cc1nnc(SCC(=O)Nc2nccs2)n1CCc1ccccc1 was read as TsaE inh inactive, DNA Pol III inh inactive, Tau filament bind inactive, ERK AVP block 16µM, p53ts 39C tox inactive and p53ts 32C tox inactive.
O=C(NCCCN1CCN(c2ccc(F)cc2)CC1)c1ccc2nc(Cc3ccccc3)oc2c1 was read as p53ts 39C tox inconclusive and p53ts 32C tox inactive.
Screening CCOc1ccc(C2c3c(oc4ccccc4c3=O)C(=O)N2c2ccc(C)cn2)cc1OC (stereo not given) returned TsaE inh inactive, DNA Pol III inh inactive, Tau filament bind 3.98µM, ERK AVP block inactive, p53ts 39C tox inactive and p53ts 32C tox inactive.
Screening COc1ccc(S(=O)(=O)Nc2ccc(C)cc2)cc1OC returned TsaE inh inactive, DNA Pol III inh inactive, Tau filament bind inactive, ERK AVP block inactive, p53ts 39C tox inactive and p53ts 32C tox inactive.
For CCOc1ccccc1NC(=O)C1=C(C)Nc2ncnn2C1c1cccs1 (stereo not given) the results were p53ts 39C tox inactive and p53ts 32C tox inactive.
Screening Cc1ccc(Nc2nc3nonc3[nH]c2=O)cc1C returned TsaE inh inactive, DNA Pol III inh inactive, Tau filament bind inactive, ERK AVP block inactive, p53ts 39C tox 10µM and p53ts 32C tox 13µM.
COc1ccc(-n2ccnc(NCc3ccc(C)cc3)c2=O)cc1OC was read as p53ts 39C tox inactive and p53ts 32C tox inactive.
COc1ccc(-c2nnc(SCc3cc(=O)c4cc(C)cc(C)c4[nH]3)n2C)cc1 was read as p53ts 39C tox inactive and p53ts 32C tox inactive.
Screening O=C(NCC1CCN(Cc2ccc(F)cc2)CC1)c1cc2ccc3cccnc3c2[nH]1 returned p53ts 39C tox inactive and p53ts 32C tox inactive.
Screening Cc1ccc(C(=O)c2oc3ccccc3c2NC(=O)C(C)Oc2ccccc2Cl)cc1 (stereo not given) returned p53ts 39C tox inactive and p53ts 32C tox inactive.
Screening Cc1ccc(CCNC(=O)C2CCN(S(=O)(=O)c3cccc4nonc34)CC2)cc1 returned TsaE inh inactive, DNA Pol III inh inactive, Tau filament bind inactive, ERK AVP block inactive, p53ts 39C tox inactive and p53ts 32C tox inactive.
For CC(C)N(Cc1ccccc1)C(=O)COC(=O)c1ccc2c(c1)OCCO2 the results were TsaE inh inactive, DNA Pol III inh inactive, Tau filament bind inactive, ERK AVP block inactive, p53ts 39C tox inactive and p53ts 32C tox inactive.
For O=S(=O)(NC1CC2CCC1C2)c1ccc2c(c1)OCCO2 (stereo not given) the results were TsaE inh inactive, DNA Pol III inh inactive, Tau filament bind inactive, ERK AVP block 25µM, p53ts 39C tox inactive and p53ts 32C tox inactive.
`CCCCOC(=O)c1cccc(NC(=O)c2cc3ccccc3o2)c1` gave p53ts 39C tox 10µM and p53ts 32C tox inconclusive.
For N#CC1=C(N)N=C(SCc2ccccc2)C(C(N)=O)C12CCCCC2 (stereo not given) the results were TsaE inh inactive, DNA Pol III inh inactive, Tau filament bind 6.3µM, ERK AVP block inconclusive, p53ts 39C tox inactive and p53ts 32C tox inactive.
`O=C(Nc1nc2ccccc2[nH]1)c1ccccc1F` gave TsaE inh inactive, DNA Pol III inh inactive, Tau filament bind inactive, ERK AVP block inactive, p53ts 39C tox 1.6µM and p53ts 32C tox 1.3µM.
COc1ccccc1CNC(=O)c1c(O)nc2c(C)cccn2c1=O was read as p53ts 39C tox inactive and p53ts 32C tox inactive.
Cc1ccc(-c2cc(-c3ccc(C)o3)nc(N)c2C#N)cc1 was read as TsaE inh inactive, DNA Pol III inh inactive, Tau filament bind inactive, ERK AVP block inactive, p53ts 39C tox inactive and p53ts 32C tox inactive.
`CCOC(=O)C1=C(N)n2c(s/c(=C/c3ccco3)c2=O)=C(C(=O)OC)C1c1ccco1` (stereo not given) gave TsaE inh inactive, DNA Pol III inh inactive, Tau filament bind 3.2µM, ERK AVP block inconclusive, p53ts 39C tox inactive and p53ts 32C tox inactive.
`Cn1c(SC2=CS(=O)(=O)c3ccccc32)nc2ccccc21` gave TsaE inh inactive, DNA Pol III inh inactive, Tau filament bind inactive, ERK AVP block inactive, p53ts 39C tox 12.6µM and p53ts 32C tox inconclusive.
`COc1ccc(C2=Nn3c(nnc3-c3ccc(OC)cc3)SC2)cc1` gave TsaE inh inactive, DNA Pol III inh inactive, Tau filament bind inactive, ERK AVP block 10µM, p53ts 39C tox inactive and p53ts 32C tox inactive.
Screening CSCCC=O returned TsaE inh inactive, DNA Pol III inh inactive, Tau filament bind inactive, ERK AVP block inactive, p53ts 39C tox inactive and p53ts 32C tox inactive[1.84 µM].
Screening CCOC(=O)c1cc(-c2ccccc2)n(CC(=O)N(C)c2ccc(OC)cc2)c1C returned p53ts 39C tox inactive and p53ts 32C tox inactive.
Cc1cccc(N2CCN(C(=O)C3CCN(C(=O)c4cc5sccc5n4C)CC3)CC2C)c1 (stereo not given) was read as p53ts 39C tox 13µM and p53ts 32C tox inactive.
For CC(C)Oc1ccc(C(=O)Nc2nnc(SCC(=O)N3CCOCC3)s2)cc1 the results were p53ts 39C tox 0.5µM and p53ts 32C tox 0.63µM.
Screening CSc1nn(CC(=O)Nc2cc(C)ccc2C)c(N)c1S(=O)(=O)c1ccccc1 returned p53ts 39C tox inactive and p53ts 32C tox inactive.
For COc1ccc2c(c1)CC(C(=O)NCCCN1CCN(c3cccc(Cl)c3)CC1)CO2 (stereo not given) the results were p53ts 39C tox inactive and p53ts 32C tox inactive.
c1cc2c(cc1Nc1nc(-c3ccc4c(c3)OCO4)cs1)OCCO2 was read as TsaE inh inactive, DNA Pol III inh inactive, Tau filament bind 25µM, ERK AVP block inactive, p53ts 39C tox inactive and p53ts 32C tox inactive.
CC(C)(C)NC(=O)c1ccc2nccnc2c1 was read as TsaE inh inactive, DNA Pol III inh inactive, Tau filament bind inactive, ERK AVP block inactive, p53ts 39C tox inactive and p53ts 32C tox inactive.
`CC(C)CC(=O)Nc1cccc(-c2cn3ccsc3n2)c1` gave TsaE inh inactive, DNA Pol III inh inactive, Tau filament bind inactive, ERK AVP block 16µM, p53ts 39C tox inconclusive and p53ts 32C tox inconclusive.
CCc1ccc(-n2nc(CO)c(C(=O)NC)n2)cc1 was read as p53ts 39C tox 16µM and p53ts 32C tox inconclusive.
For CCOC(=O)c1c(C)[nH]c(C(=O)N/N=C/c2cccc(OC)c2)c1C the results were p53ts 39C tox inactive and p53ts 32C tox inconclusive.
CCCCCCNC(=O)C(C#N)c1nc2ccccc2nc1N1CCOCC1 (stereo not given) was read as TsaE inh inactive, DNA Pol III inh inactive, Tau filament bind 3.98µM, ERK AVP block inactive, p53ts 39C tox inactive and p53ts 32C tox inactive.
Screening CCOc1ccc(C(=O)Nc2ccc3c(c2)OCCO3)cc1OC returned TsaE inh inactive, DNA Pol III inh inactive, Tau filament bind inactive, ERK AVP block inactive, p53ts 39C tox inactive and p53ts 32C tox inactive.
